Bioassay records (PubChem BioAssay)
Pf growth 96h – Primary qHTS for delayed death inhibitors of the malarial parasite plastid, 96 hour incubation; AID 504834, 2011; 320,000 compounds, 6.9% hits; P. falciparum luciferase reporter growth, 96 h; Potency, µM (series often up to 28.7 µM), hits mostly inhibitors
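Luminescence readout: decreased luciferase signal marks inhibited growth of reporter-expressing P. falciparum in infected red cells (2% hematocrit, 0.05% parasitemia final), exposed to compound two generations (96 h, 37 C, 5% CO2).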
Cycloheximide cs – Cycloheximide Counterscreen for Small Molecule Inhibitors of Shiga Toxin. max response, %. 300,000 compounds, 12% hits. cell reporter, cycloheximide protein synthesis inhibition counterscreen; in the data active means max response mostly above about 13%, no sharp cut-off; inactive means mostly below about 14%; further: read at 38.3 µM for the half of the compounds with a filed dose
Pf growth 48h – Primary qHTS for delayed death inhibitors of the malarial parasite plastid, 48 hour incubation. P. falciparum luciferase growth in erythrocytes, 48 h. Potency, µM (doses to about 28.7 µM), usual class: inhibitors. 310,000 compounds, 5.9% hits. AID 504832, 2011
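Parasite viability was followed by luminescence of a genomically integrated firefly luciferase. Cultures held 0.1% parasitemia at 2% hematocrit (final), incubated under 5% CO2 at 37 C.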
Shiga toxin inh – A qHTS for Small Molecule Inhibitors of Shiga Toxin | inhibition, % at 38.7 µM | 290,000 compounds, 9.2% hits | AID 2315, 2010 | Vero cells, Shiga toxin protein synthesis inhibition reporter; in the data active means inhibition mostly above about 28%, no sharp cut-off; inactive means mostly below about 43%
NS1 function inh – qHTS Assay for Inhibitors of Influenza NS1 Protein Function. Potency, µM (series often up to 46.1 µM). 270,000 compounds, 0.4% hits. AID 2326, 2010; calls by dose curve; further: actives are rising curves; nearly all actives have a fitted effect of over 50% in size
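Recovery from NS1-induced slow growth read by OD600 in budding yeast switched to galactose assay medium (pH 6.0, -URA) at 1:100 dilution. Compound 23 nl per well; the matching strain lacking NS1 serves as control.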
SARS PLP yeast – qHTS of Yeast-based Assay for SARS-CoV PLP. S. cerevisiae expressing SARS-CoV PLpro, growth rescue. Potency, µM (top dose mostly 32.9 µM), usual class: activators. 330,000 compounds, 0.19% hits; calls by dose curve; further: nearly all actives have a fitted effect of over 55% in size
Large screens that a line does not name were inactive. This is a sample that favours compounds with a hit; in the whole collection about 21% have one here. Unless noted, the call rests on the fitted dose curve; in most records, active means well fitted inhibition curve with a large enough effect; inconclusive means small, poorly fitted or top-dose-only effect, or another doubt; inactive means no such curve, though single readings can be large or run the other way.

Cc1ccc(Cn2ncc3c(N4CCN(Cc5ccc(Cl)cc5)CC4)ncnc32)cc1	Pf growth 48h inconclusive
CCc1ccc(CC2S/C(=C(\C#N)C(C)=O)NC2=O)cc1 (stereo not given)	Pf growth 96h 2.9µM, Pf growth 48h inconclusive
Cc1cc(C(=O)COC(=O)c2ccc(O)cc2)c(C)n1-c1ccccc1F	Cycloheximide cs 41.6, Shiga toxin inh 107.3 (no result: NS1 function inh)
CC(=O)Nc1ccc(Cc2nc3c([nH]2)c(=O)n(C)c(=O)n3C)cc1	none
CCOC(=O)C1=C(C)Nc2nc(C)nn2C1c1cc(OC)ccc1OC (stereo not given)	Pf growth 96h 8.3µM
COc1cccc(NC(=O)CSc2ccc(-c3sc(C)nc3C)nn2)c1	Pf growth 96h inconclusive, Pf growth 48h inconclusive
Cc1c(C(=O)OCC(=O)Nc2ccc(C(=O)N(C)C)cc2)oc2ccccc12	none
O=C(Nc1ccnn1C1CCN(C(=O)c2ccc(F)cc2)CC1)C1CCOC1 (stereo not given)	none
Cc1ccc(C)c(OCc2cc(C(=O)N3CCNC(=O)C3)no2)c1	none
CC(=O)NCCN=C(C)c1sc2ccccc2c1O	Cycloheximide cs 24, Shiga toxin inh active
CCOc1ccc(OCC)c(NC(=O)CSc2nc3c(c(=O)n(C)c(=O)n3C)n2C(C)C)c1	Pf growth 96h 3.3µM, Pf growth 48h 4.1µM
COc1ccc(N2CCN(c3cc(C)c4ccccc4n3)CC2)cc1	none (no result: NS1 function inh)
Cc1noc(C)c1C(=O)Nc1ccc(Cl)cc1C(F)(F)F	Pf growth 48h inconclusive (no result: Pf growth 96h)
Cc1ccc(N(CC(=O)N/N=C/c2ccc(OC3CSC3)cc2)S(=O)(=O)c2ccccc2)cc1	Pf growth 48h inconclusive
Cc1ccc(O)c(N=Cc2cccs2)c1	Cycloheximide cs 29, Pf growth 48h inconclusive, Shiga toxin inh 38
NNC(=O)CCc1ccc2ccc3ccccc3c2c1	none (no result: Pf growth 96h, Cycloheximide cs, Pf growth 48h, Shiga toxin inh, SARS PLP yeast)
O=C(c1ccccc1Br)N1CCCC(c2nc(-c3cccs3)no2)C1 (stereo not given)	Cycloheximide cs 35.9, Shiga toxin inh 113.8 (no result: NS1 function inh)
CCOc1ccc(S(=O)(=O)NC2CCCCCC2)cc1	none
Cc1ccccc1C(=O)NC1CCN(C(=O)N(c2ccccc2)c2ccccc2)CC1	Pf growth 96h inconclusive, Pf growth 48h inconclusive
CN1CCN(C(=O)C2CC(c3ccc(F)cc3)=NO2)CC1 (stereo not given)	Pf growth 96h inconclusive (no result: Pf growth 48h)
CSc1ncc(Cl)c(C(=O)Nc2c(C)cccc2C)n1	Pf growth 96h 4.1µM
CN(C)c1cc(O)c(C(=S)Nc2ccccc2)c(N(C)C)c1	Cycloheximide cs 21.9, Pf growth 48h inconclusive, Shiga toxin inh 40.9
COc1ccc(C(=O)c2ccc(N3CCOCC3)c([N+](=O)[O-])c2)cc1	none
CN(c1ccc(C(=O)O)cc1)S(=O)(=O)c1ccc(Cl)cc1	none
CNCCCc1ccccc1	none
CC1(C)C=Cc2cc3ccc(=O)oc3cc2O1	Pf growth 96h inconclusive, Cycloheximide cs 53, Shiga toxin inh 62
O=C(CN1CCCCC1)Nc1ccccc1	none (no result: Pf growth 48h)
CCn1cc(C(=O)NCC(OC)OC)c(=O)c2cc(S(=O)(=O)N3CCOCC3)ccc21	Pf growth 96h inconclusive
CC(=O)c1cc(C(=O)N2CCc3c([nH]c4ccccc34)C2CC(C)C)[nH]n1 (stereo not given)	Pf growth 96h 9.3µM, Pf growth 48h inconclusive
Cc1c(C)c2c(OCC(=O)NCc3cccnc3)cc3c(c2oc1=O)CCC(C)(C)O3	Pf growth 96h inconclusive
CC/C(=N\NC(=O)c1ccccc1)c1c(O)n(Cc2ccccc2)c(=O)[nH]c1=O	Cycloheximide cs 57, Shiga toxin inh 54
Cc1cc(SCC(=O)c2ccccc2)nc(C)n1	Cycloheximide cs 31.7, Shiga toxin inh 117.1
CCCCN(C)CCNC(=O)c1cc2c(-c3cccc(OC)c3)nn(C)c2s1	Pf growth 48h 1.5µM
CC1CCc2nc3ccccc3c(C(=O)OCC(=O)N3CCc4ccccc43)c2C1 (stereo not given)	Pf growth 96h inconclusive, Pf growth 48h 8.3µM
CCN(CC)S(=O)(=O)c1ccc(N2CCCCC2)c(NC(=O)/C(C#N)=C/c2ccc(OC)cc2)c1	Pf growth 96h 11.7µM, Pf growth 48h inconclusive
CC(C)c1ccc(-n2cnn(-c3ncccc3[N+](=O)[O-])c2=O)cc1	Cycloheximide cs 34, Shiga toxin inh 77
Nc1nc(=S)c2[nH]cnc2[nH]1	Pf growth 96h inconclusive, Pf growth 48h 8.3µM (no result: Cycloheximide cs, Shiga toxin inh, NS1 function inh, SARS PLP yeast)
CCCn1c(-c2ccc[nH]c2=O)nc2cc(C)c(C)cc21	Cycloheximide cs 38, Shiga toxin inh 72
COc1ccc(-n2c(COc3ccccc3)nnc2SCc2ccc(C#N)cc2)cc1	Pf growth 96h inconclusive, Pf growth 48h 11.7µM
CC1CCN(CCCCOc2ccc(Br)cc2)CC1	none
O=C(N=C1SC2CS(=O)(=O)CC2N1CCc1ccccc1)C1CCCCC1 (stereo not given)	none
O=C(NCCO)C(O)C(O)C(=O)NCCO (stereo not given)	none
COCCCNC(=O)CN(c1cc(C(F)(F)F)ccc1Cl)S(C)(=O)=O	none
O=C(COc1ccccc1Cl)N1CCCC(N2CCN(c3ccc(F)cc3)CC2)C1 (stereo not given)	Pf growth 96h 8.3µM, Pf growth 48h 12µM
O=C(O)c1ccc(N=Nc2c(O)ccc3ncccc23)cc1	Cycloheximide cs 22, Pf growth 48h inconclusive
CCCCOC(=O)c1ccc(S(N)(=O)=O)o1	Pf growth 96h inconclusive, Cycloheximide cs 11
O=C(Nc1ccccc1Br)C(=O)N1CCCC1	Cycloheximide cs 40, Shiga toxin inh active
Cc1ccc(S(=O)(=O)CCC(=O)NCc2ccccc2F)cc1	none (no result: Cycloheximide cs, Shiga toxin inh, NS1 function inh)
N#Cc1cccc(NC(=O)Cn2c3[n+](c4ccc(C(F)(F)F)cc42)CCCCC3)c1	Pf growth 96h 0.83µM, Pf growth 48h 5.2µM
CC1CCN(C(=S)c2ccc(N(C)C)cc2)CC1	Shiga toxin inh 62.3
Fc1cccc(COc2ccccc2CNc2ccccc2)c1	SARS PLP yeast inconclusive
O=[N+]([O-])c1ccc(/C=N\N2CCN(c3ccc(Cl)cc3)CC2)cc1	none
COc1ccc(-c2noc(C3CCCN(C(=O)Nc4ccccc4F)C3)n2)cc1 (stereo not given)	Pf growth 96h inconclusive, Cycloheximide cs 38.4
CN(CC(=O)NCC1CCCCC1)CC(=O)Nc1ccc(F)cc1	Pf growth 48h inconclusive (no result: Cycloheximide cs, Shiga toxin inh, NS1 function inh)
COc1ccc(NC(=O)c2cccc(OC(=S)N3CCOCC3)c2)cc1	Pf growth 48h inconclusive
COc1cc(OC)c2c(=O)cc(-c3cccnc3)oc2c1	none
COc1ccc(OC)c(N(CC(=O)N2CCOCC2)S(C)(=O)=O)c1	Pf growth 96h inconclusive
O=C(OCc1ccc(Cl)cc1)c1cccnc1Cl	Cycloheximide cs 17.7
Cc1ccc2ncnc(NCCCCCC(=O)O)c2c1	none
CC(C)c1ccc(/C=N/n2nnnc2Nc2ccccc2)cc1	none (no result: Pf growth 96h)
COc1ccc(-c2cc(C(=O)N/N=C(\C)c3cccnc3)c3ccccc3n2)cc1	Cycloheximide cs 12
